# Results filed as inconclusive are left out. Calls of active or inactive are those of the source. The calls were made as follows, unless noted: active = hit-call score of the fitted dose curve at least 0.9, where 1 is the maximum; inactive = score below 0.9.
# Legend:
# [1] = ATG_TAL_CIS: Attagene CIS-FACTORIAL HepG2 Assay for human TAL Basal Promoter (AID 2282966); conditions: HepG2 Attagene cis-factorial TAL promoter reporter; actives raise or lower the signal;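 also: background control endpoint measuring basal TAL promoter reporter mRNA not a specific factor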
# In short: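 Basal-promoter background-control endpoint from a multiplexed HepG2 reporter panel. Cells were exposed 24 h, then reporter mRNA was read by RT-PCR/CE fluorescence and fitted in both directions relative to DMSO.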
# [2] = ATG_TGFb_CIS: Attagene CIS-FACTORIAL HepG2 Assay for human Transforming Growth Factor (TGF) (AID 2282967); conditions: HepG2 Attagene CIS TGFb reporter, mRNA transcription; actives raise or lower the signal
# In short: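 Transcript-level reporter readout: HepG2 transfectants, 24 h exposure, RNA to cDNA, reporter-specific PCR, fluorescent primer extension, capillary sizing against ROX standards. Gain- or loss-of-signal relative to DMSO.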
# [3] = ATG_VDRE_CIS: Attagene CIS-FACTORIAL HepG2 Assay for human Vitamin D Receptor Element (VDRE) (AID 2282968); conditions: HepG2 VDRE cis-reporter transcription, actives raise or lower the signal
# In short: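 Transient MRTU transfection of HepG2, 24 h compound exposure. Readout: reporter transcripts via RT-PCR and capillary electrophoresis, fluorescence. Bidirectional fit vs DMSO.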
# [4] = target: Estrogen receptor (Homo sapiens) (UniProt P03372); assay: ATG_ERa_TRANS: Attagene TRANS-FACTORIAL HepG2 Assay for human Estrogen Receptor alpha (ERa) (AID 2282970; active = hit-call score of the fitted dose curve at least 0.9, where 1 is the maximum); conditions: HepG2 Attagene TRANS ERa GAL4 reporter, mRNA
# In short: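 Gal4-fusion ERa transactivation, measured as reporter transcript level in transiently transfected HepG2 cells. Exposure 24 h; RT-PCR plus capillary electrophoresis with fluorescence detection.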
# [5] = ATG_M_19_TRANS: Attagene TRANS-FACTORIAL HepG2 Assay for M19 Transcription Factor (Internal Marker) (AID 2282974; active = hit-call score of the fitted dose curve at least 0.9, where 1 is the maximum); conditions: HepG2 Attagene TRANS-FACTORIAL M19 internal marker reporter
# In short: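 After transfection of HepG2 with GAL4-UAS-driven reporter constructs, cells are dosed for 24 h. Total RNA is reverse-transcribed, reporter sequences PCR-amplified and labelled, then HpaI-digested and sized by capillary electrophoresis.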
# [6] = target: Estrogen-related receptor gamma (Homo sapiens) (UniProt P62508); assay: ATG_ERRg_TRANS: Attagene TRANS-FACTORIAL HepG2 Assay for human Estrogen-Related Receptor gamma (ERRg) (AID 2282977; active = hit-call score of the fitted dose curve at least 0.9, where 1 is the maximum;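 also: hits increase reporter signal over DMSO so potencies reflect activators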); conditions: HepG2 Attagene TRANS reporter, ERRg transactivation
# In short: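 Readout: fluorescent reporter-mRNA fragments resolved by capillary electrophoresis after RT-PCR and HpaI cut. Cells: transiently transfected HepG2 carrying GAL4-UAS reporters driven by exogenous NR-Gal4 chimeras, dosed 24 h. Activity fitted upward relative to DMSO baseline.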
# [7] = target: X-box-binding protein 1 (Homo sapiens) (UniProt P17861); assay: ATG_Xbp1_CIS: Attagene CIS-FACTORIAL HepG2 Assay for human X-box Binding Protein 1 (XBP1) (AID 2282972); conditions: HepG2 XBP1 cis-element reporter, Attagene multiplex; actives raise or lower the signal
# In short: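 Changes in reporter transcript abundance, read by RT-PCR and capillary electrophoresis, reflect endogenous transcription factor activity. Transfected HepG2 cells received compound for 24 hours; DMSO defined baseline for bidirectional analysis.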
# [8] = ATG_GAL4_TRANS: Attagene TRANS-FACTORIAL HepG2 Assay for GAL4 (Internal Marker) (AID 2282976; active = hit-call score of the fitted dose curve at least 0.9, where 1 is the maximum); conditions: HepG2 Attagene TRANS GAL4 internal marker reporter
# In short: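 Background-control readout: GAL4-UAS reporter transcript in transiently transfected HepG2 cells after 24 h compound exposure. Measured by RT-PCR, 6-FAM primer extension, HpaI digest and capillary electrophoresis; gain-of-signal fit versus DMSO.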
# [9] = target: Steroid hormone receptor ERR1 (Homo sapiens) (UniProt P11474); assay: ATG_ERRa_TRANS: Attagene TRANS-FACTORIAL HepG2 Assay for human Estrogen-Related Receptor alpha (ERRa) (AID 2282971; active = hit-call score of the fitted dose curve at least 0.9, where 1 is the maximum); conditions: HepG2 Attagene TRANS reporter, ERRa transactivation
# In short: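 HepG2 cells transiently transfected with GAL4-UAS reporter units and chimeric NR-Gal4 constructs; after 24 hour compound incubation, reporter mRNA quantified by RT-PCR, fluorescent labelling and capillary electrophoresis, gain of signal versus DMSO.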
# Chain of Estrogen receptor (Homo sapiens) (P03372 whole entry, looked up, the tested form may be a part): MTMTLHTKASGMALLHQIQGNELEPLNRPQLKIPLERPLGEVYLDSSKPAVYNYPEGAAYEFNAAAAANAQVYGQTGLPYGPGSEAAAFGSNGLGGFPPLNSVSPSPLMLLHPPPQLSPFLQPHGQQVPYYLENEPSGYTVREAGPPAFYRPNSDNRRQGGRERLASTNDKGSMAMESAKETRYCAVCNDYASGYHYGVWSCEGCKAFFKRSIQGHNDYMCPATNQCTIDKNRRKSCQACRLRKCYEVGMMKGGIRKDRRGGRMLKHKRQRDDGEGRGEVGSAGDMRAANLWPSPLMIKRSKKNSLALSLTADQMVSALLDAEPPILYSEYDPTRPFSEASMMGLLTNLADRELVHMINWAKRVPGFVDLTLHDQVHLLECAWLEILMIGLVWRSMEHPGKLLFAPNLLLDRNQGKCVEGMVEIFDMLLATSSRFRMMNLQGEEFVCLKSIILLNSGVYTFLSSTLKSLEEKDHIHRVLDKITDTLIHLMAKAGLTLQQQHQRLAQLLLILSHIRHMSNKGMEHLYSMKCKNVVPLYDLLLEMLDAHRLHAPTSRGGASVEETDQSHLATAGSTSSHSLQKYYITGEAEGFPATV
# Chain of X-box-binding protein 1 (Homo sapiens) (P17861 whole entry, looked up): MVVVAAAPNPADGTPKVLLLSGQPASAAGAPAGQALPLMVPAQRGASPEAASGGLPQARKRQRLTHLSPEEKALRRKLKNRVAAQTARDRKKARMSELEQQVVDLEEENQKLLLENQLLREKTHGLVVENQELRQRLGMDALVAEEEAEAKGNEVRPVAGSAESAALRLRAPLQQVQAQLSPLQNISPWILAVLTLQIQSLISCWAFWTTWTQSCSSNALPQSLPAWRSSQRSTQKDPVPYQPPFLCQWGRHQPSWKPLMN
# Chain of Steroid hormone receptor ERR1 (Homo sapiens) (P11474 whole entry, looked up, the tested form may be a part): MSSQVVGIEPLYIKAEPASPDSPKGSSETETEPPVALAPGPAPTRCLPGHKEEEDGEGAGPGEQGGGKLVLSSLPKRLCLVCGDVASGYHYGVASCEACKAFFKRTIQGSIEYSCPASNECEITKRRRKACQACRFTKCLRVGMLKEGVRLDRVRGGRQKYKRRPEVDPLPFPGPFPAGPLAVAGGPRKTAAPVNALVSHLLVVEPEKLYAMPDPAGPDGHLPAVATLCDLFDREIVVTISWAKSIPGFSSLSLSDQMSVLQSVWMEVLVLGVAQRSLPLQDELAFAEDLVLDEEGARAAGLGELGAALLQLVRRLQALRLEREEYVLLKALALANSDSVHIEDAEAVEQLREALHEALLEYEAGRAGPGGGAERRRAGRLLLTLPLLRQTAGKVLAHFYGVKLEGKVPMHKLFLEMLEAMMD
# Chain of Estrogen-related receptor gamma (Homo sapiens) (P62508 whole entry, looked up, the tested form may be a part): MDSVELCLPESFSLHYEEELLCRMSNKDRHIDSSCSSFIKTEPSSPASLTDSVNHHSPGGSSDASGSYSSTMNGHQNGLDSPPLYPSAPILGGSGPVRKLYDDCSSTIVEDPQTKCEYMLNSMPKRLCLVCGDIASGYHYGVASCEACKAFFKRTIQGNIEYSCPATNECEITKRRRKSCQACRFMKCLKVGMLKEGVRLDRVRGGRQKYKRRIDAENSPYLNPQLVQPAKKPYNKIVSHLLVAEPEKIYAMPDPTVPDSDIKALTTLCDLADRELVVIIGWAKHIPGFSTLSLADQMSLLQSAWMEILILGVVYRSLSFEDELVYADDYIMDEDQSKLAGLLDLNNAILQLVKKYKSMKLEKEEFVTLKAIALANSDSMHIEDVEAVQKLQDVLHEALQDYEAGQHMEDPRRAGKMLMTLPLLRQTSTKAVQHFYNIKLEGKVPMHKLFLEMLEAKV
compound,measurement,setting,value
COc1cccc(-c2ccc(/C=C\CN3CCCCCC3)cc2Cl)c1,outcome,[1],inactive
same,outcome,[2],inactive
same,AC50,[3],6.94 µM (active)
same,outcome,[4],inactive
same,outcome,[5],inactive
same,outcome,[6],inactive
Cc1ccc(N)cc1O,outcome,[1],inactive
same,outcome,[2],inactive
same,outcome,[3],inactive
same,outcome,[4],inactive
same,outcome,[7],inactive
CCC(C)(C)C(=O)O[C@H]1C[C@@H](C)C=C2C=C[C@H](C)[C@H](CC[C@@H]3C[C@@H](O)CC(=O)O3)[C@H]21,outcome,[1],inactive
same,outcome,[2],inactive
same,outcome,[3],inactive
same,outcome,[4],inactive
same,outcome,[7],inactive
same,outcome,[5],inactive
same,outcome,[8],inactive
CC(C)CCO,outcome,[1],inactive
same,outcome,[2],inactive
same,outcome,[3],inactive
same,outcome,[4],inactive
same,outcome,[7],inactive
same,outcome,[5],inactive
same,outcome,[8],inactive
CC[C@H]1CC[C@H](NCc2cc3c(cc2OC)[C@H]2C[C@H]2C(=O)N3C)[C@H](c2ccccc2)N1,outcome,[1],inactive
same,outcome,[2],inactive
same,AC50,[3],33.2 µM (active)
same,outcome,[4],inactive
same,outcome,[9],inactive
same,outcome,[6],inactive
O=P(OC(CCl)CCl)(OC(CCl)CCl)OC(CCl)CCl,outcome,[1],inactive
same,outcome,[2],inactive
same,AC50,[3],3.53 µM (active)
same,outcome,[4],inactive
same,AC50,[7],100 µM (active)
same,outcome,[8],inactive
CC1(C)C(=O)N(Br)C(=O)N1Br,outcome,[1],inactive
same,outcome,[2],inactive
same,outcome,[3],inactive
COc1ccc(-n2nc(C(F)F)cc2-c2ccc(S(C)=O)cc2)cc1 (stereo not given),outcome,[1],inactive
same,outcome,[2],inactive
same,outcome,[3],inactive
same,outcome,[4],inactive
same,outcome,[5],inactive
CC/C(=C\C(=N/O)C(N)=O)C(C)[N+](=O)[O-] (stereo not given),outcome,[1],inactive
same,outcome,[2],inactive
same,outcome,[3],inactive
same,outcome,[4],inactive
same,outcome,[9],inactive
same,outcome,[5],inactive
same,outcome,[8],inactive
COC(=O)c1ccccc1O,outcome,[1],inactive
same,outcome,[2],inactive
same,AC50,[3],26.4 µM (active)
same,AC50,[4],25.1 µM (active)
CC[C@H](C)C(=O)O[C@H]1C[C@@H](C)C=C2C=C[C@H](C)[C@H](CC[C@@H]3C[C@@H](O)CC(=O)O3)[C@H]21,outcome,[1],inactive
same,outcome,[2],inactive
same,AC50,[3],4.47 µM (active)
same,outcome,[4],inactive
same,outcome,[7],inactive
same,outcome,[5],inactive
CCn1nc(Cc2ccccc2)cc1C1CCN(C[C@H]2C[C@H](N(C)[C@@H](C(=O)O)C(C)C)C[C@@H]2c2cccc(F)c2)CC1,outcome,[1],inactive
same,outcome,[2],inactive
same,outcome,[3],inactive
same,outcome,[4],inactive
same,outcome,[7],inactive
same,outcome,[5],inactive
same,outcome,[8],inactive
COC(=O)c1c(Cl)c(Cl)c(C(=O)OC)c(Cl)c1Cl,outcome,[1],inactive
same,outcome,[2],inactive
same,outcome,[3],inactive
same,outcome,[4],inactive
same,outcome,[9],inactive
same,outcome,[7],inactive
same,outcome,[5],inactive
same,outcome,[8],inactive
same,outcome,[6],inactive
O=c1n(CC2CO2)c(=O)n(CC2CO2)c(=O)n1CC1CO1 (stereo not given),outcome,[1],inactive
same,outcome,[2],inactive
same,AC50,[3],100 µM (active)
same,outcome,[4],inactive
same,AC50,[7],74.9 µM (active)
CCCCCCCCCCCCCCCO,outcome,[1],inactive
same,outcome,[2],inactive
same,outcome,[3],inactive
Cc1ccc(S(=O)(=O)O)cc1C,outcome,[1],inactive
same,outcome,[2],inactive
same,outcome,[3],inactive
same,outcome,[4],inactive
same,outcome,[5],inactive
C1=CCCC=CCCC=CCC1,outcome,[1],inactive
same,outcome,[2],inactive
same,outcome,[3],inactive
C=CCCCCCCCCC(=O)O,outcome,[1],inactive
same,outcome,[2],inactive
same,outcome,[3],inactive
same,outcome,[4],inactive
same,outcome,[5],inactive
Cc1ccc(C)c(O)c1,outcome,[1],inactive
same,outcome,[2],inactive
same,outcome,[3],inactive
CCCCCCCCO,outcome,[1],inactive
same,outcome,[2],inactive
same,outcome,[3],inactive
same,outcome,[4],inactive
same,outcome,[7],inactive
same,outcome,[5],inactive
same,outcome,[8],inactive
C[C@](N)(Cc1ccc(O)c(O)c1)C(=O)O,outcome,[1],inactive
same,outcome,[2],inactive
same,outcome,[3],inactive
Cn1c(=O)cc(Oc2ccc(F)cc2F)c2cnc(NCC(C)(C)O)nc21,outcome,[1],inactive
same,outcome,[2],inactive
same,outcome,[3],inactive
same,outcome,[4],inactive
same,outcome,[7],inactive
same,outcome,[5],inactive
O=C(O)CC(O)C(=O)O (stereo not given),outcome,[1],inactive
same,outcome,[2],inactive
same,outcome,[3],inactive
C=CC(=C)CCC=C(C)C,outcome,[1],inactive
same,outcome,[2],inactive
same,outcome,[3],inactive
same,outcome,[4],inactive
same,outcome,[7],inactive
COc1ccc2sc(C(=O)Nc3nnn[nH]3)c(OC(C)C)c2c1,AC50,[1],130 µM (active)
same,outcome,[2],inactive
same,AC50,[3],157 µM (active)
same,AC50,[4],59.3 µM (active)
same,AC50,[7],156 µM (active)
same,outcome,[8],inactive
same,outcome,[6],inactive
O=C(OC[C@H]1O[C@@H](OC(=O)c2cc(O)c(O)c(OC(=O)c3cc(O)c(O)c(O)c3)c2)[C@H](OC(=O)c2cc(O)c(O)c(OC(=O)c3cc(O)c(O)c(O)c3)c2)[C@@H](OC(=O)c2cc(O)c(O)c(OC(=O)c3cc(O)c(O)c(O)c3)c2)[C@@H]1OC(=O)c1cc(O)c(O)c(OC(=O)c2cc(O)c(O)c(O)c2)c1)c1cc(O)c(O)c(OC(=O)c2cc(O)c(O)c(O)c2)c1,outcome,[1],inactive
same,outcome,[2],inactive
same,outcome,[3],inactive
COCCOc1cc2cc(C(=O)NC3CCN(C(C)C)CC3)n(CC(=O)Nc3ccc(Cl)cn3)c2cn1,outcome,[1],inactive
same,outcome,[2],inactive
same,AC50,[3],124 µM (active)
CCOC(=O)COc1ccc2c(c1)CC(NCC(O)c1cccc(Cl)c1)CC2 (stereo not given),outcome,[1],inactive
same,outcome,[2],inactive
same,outcome,[3],inactive
same,AC50,[4],47.1 µM (active)
same,outcome,[5],inactive
same,outcome,[6],inactive
CC(C)=CCCC(C)=CC=O,outcome,[1],inactive
same,outcome,[2],inactive
same,AC50,[3],22.2 µM (active)
same,outcome,[4],inactive
same,outcome,[7],inactive
CCNc1ccccc1,outcome,[1],inactive
same,outcome,[2],inactive
same,outcome,[3],inactive
same,outcome,[7],inactive
same,outcome,[8],inactive
CC(C)=CCC/C(C)=C\CO,outcome,[1],inactive
same,outcome,[2],inactive
same,outcome,[3],inactive
same,outcome,[7],inactive
same,outcome,[5],inactive
